Assay [1] is described as follows: Viability qHTS for spleen associated tyrosine kinase inhibitor (SYKi) naive MV4-11 cells (AID 1963823). Also: nearly all actives have a fitted effect of over 40% in size. A digest of the protocol: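 CellTiter-Glo luminescence, 10 min room-temperature incubation, gave viability. Cells: naive MV4-11 (500/well), treated 72 hr at 37 C, 5% CO2.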
Assay [2] can be described thus: Viability qHTS for spleen associated tyrosine kinase inhibitor (SYKi) drug resistant MV4-11 cells (AID 1963824). Also: nearly all actives have a fitted effect of over 35% in size. A digest of the protocol:
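CellTiter-Glo luminescence, read 10 min after reagent addition, reports viability after a 72 hr compound exposure. Cells are an MV4-11 line made resistant to SYK inhibition, seeded at 500 per well onto compound-containing plates.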
(In qHTS, concentration-response curves come from the screen itself.)

Data on 39 compounds can be found in PubChem BioAssay (NCATS).

Inconclusive results are not listed. Values without a mark were called inactive. The source made the active and inactive calls. Calls follow the shape of the dose curve; as a rule, active = well fitted cell-killing curve with a large enough effect; inconclusive = small, poorly fitted or top-dose-only effect, or effect the other way; inactive = no such curve, though single readings can be large or run the other way.
Potency is read from the fitted curve at half-maximal effect.

With `CC(C)(C(=O)NCC(F)(F)C(F)(F)F)C(=O)NC1C(=O)Nc2ccccc2-c2ccccc21` (stereo not drawn), the Potency in assay [1] is 14.6 µM (active); in assay [2], 13 µM (active).

Regarding `CCC(CC)(NC(=O)C(C)C)C(=O)N[C@@H](CCCN=C(N)N)C(=O)NC1(C(=O)NC(c2ccc(F)cc2)c2ccc(F)cc2)CCCC1`, the Potency result in assay [1] and in assay [2] was “inactive” throughout.

On to `CCC(C)/C=C(C)/C=C/C1=CC2=C(Cl)C(=O)C(C)(OC(C)=O)C(=O)C2=CN1C1CCCCN(C(CCC(N)=O)C(=O)O)C1=O` (stereo not drawn), for which the Potency result in assay [1] and in assay [2] was “inactive” in each case.

For the compound `O=C(CC12CC3CC(CC(C3)C1)C2)Nc1cccc2nc(NCCNCCO)ccc12`, the Potency was 18.6 µM (active) in assay [1] and 16.4 µM (active) in assay [2].

Turning to `COc1cc(CO)cc(OC)c1O[C@@H]1O[C@H](CO)[C@@H](O)[C@H](O)[C@H]1O`, the Potency result in assay [1] and in assay [2] was “inactive” throughout.

Consider `COc1cc2c(cc1O)CC[C@H]1[C@@H]2CC[C@]2(C)[C@H](O)CC[C@@H]12`, for which the Potency in assay [1] was 0.58 µM (active); in assay [2], 0.731 µM (active).

In the case of `O=c1ccn(C2OC(CO)C(O)C2O)c(=O)[nH]1` (stereo not drawn), the Potency result in assay [1] was “inactive”. Further, the Potency in assay [2] was 2.06 µM (active).

In the case of `CC(/C=C/C1(O)C(C)(C)CC(O)CC1(C)O)OC1OC(CO)C(O)C(O)C1O` (stereo not drawn), the Potency result in assay [1] and in assay [2] was “inactive” throughout.

With `COc1cc(C)c(/C=C/C(C)=C/C=C/C(C)=C/C(=O)O)c(C)c1C`, the Potency in assay [1] was 2.35 µM (active); in assay [2], 4.68 µM (active).

For `CN(C)CC/C=C1\c2ccccc2COc2ccccc21`, the Potency result in assay [1] and in assay [2] was “inactive” each time.

With `C=C1[C@H](OC(C)=O)[C@H]2[C@@H](OC(C)=O)[C@](C)(OC(C)=O)C[C@]2(OC(C)=O)C(=O)[C@H](C)/C=C/C(C)(C)C(=O)[C@H](OC(=O)C(C)C)[C@H]1OC(C)=O`, the Potency result in assay [1] and in assay [2] was “inactive” in each case.

In the case of `COC(=O)C1=COC(OC2OC(CO)C(O)C(O)C2O)C2C(COC(=O)/C=C/c3ccc(O)c(O)c3)C(O)C(O)C12` (stereo not drawn), the Potency result in assay [1] and in assay [2] was “inactive” in each case.

On to `C=C1CC2C3(C)C(O)CC(=O)C(C)(C)C3C(OC(C)=O)C(OC(C)=O)C2(C)C2C(=O)OC(C)(C(=O)OC)C(=O)C12C` (stereo not drawn), for which the Potency result in assay [1] and in assay [2] was “inactive” each time.

For the compound `CC(=O)O[C@@H]1[C@@H](O)[C@H](O[C@H]2CC[C@]34C[C@]35CC[C@]3(C)[C@@H]([C@@]6(C)CC[C@@H](C(C)(C)O)O6)[C@@H](O)C[C@@]3(C)[C@@H]5C[C@H](O[C@@H]3O[C@H](CO)[C@@H](O)[C@H](O)[C@H]3O)[C@H]4C2(C)C)OC[C@H]1O`, the Potency result in assay [1] and in assay [2] was “inactive” in each case.

For `CCc1nn(CCO)c(CC)c1Oc1cc(C#N)cc(C#N)c1`, the Potency result in assay [1] and in assay [2] was “inactive” in each case.

As for `COC(=O)CC1(O)C(=O)Nc2ccccc21` (stereo not drawn), the Potency entry in assay [1] and in assay [2] was “inactive” each time.

`C[C@]12CC[C@@H]3c4ccc(O)cc4CC[C@H]3[C@@H]1C[C@@H](O[C@@H]1O[C@H](C(=O)O)[C@@H](O)[C@H](O)[C@H]1O)[C@@H]2O`: the Potency entry in assay [1] and in assay [2] was “inactive” in each case.

Consider `C=C1CC2OC(=O)C(=C)C2C(OC(=O)/C(C)=C\C)CC2(C)OC1=CC2=O` (stereo not drawn), for which the Potency in assay [1] and in assay [2] was 0.453 µM (active) throughout.

Consider `Nc1ccc(-n2nc(C(F)(F)F)cc2C(F)(F)F)cc1`, for which the Potency entry in assay [1] and in assay [2] was “inactive” each time.

As to `O=C(/C=C/c1ccc(O)cc1)OC[C@H]1O[C@H](O[C@@]2(CO)O[C@@H](CO)[C@H](O)[C@H]2O)[C@H](O)[C@@H](O)[C@@H]1O`, the Potency result in assay [1] and in assay [2] was “inactive” each time.

In the case of `O=C(O)c1cc(O[C@@H]2O[C@H](CO)[C@@H](O)[C@H](O)[C@H]2O)ccc1O`, the Potency entry in assay [1] and in assay [2] was “inactive” each time.

Turning to `C[C@H](N)C(=O)N[C@@H](Cc1ccc(O)cc1)C(=O)N1CCC[C@H]1C(=O)NCC(=O)N[C@@H](CCCCN)C(=O)N[C@@H](Cc1ccccc1)C(N)=O`, the viability (% of control) in assay [1] is 94.9% [at 9.25 µM]. Besides, in assay [2], the viability, % of control was 89.8% [at 9.25 µM].

For `COc1cc(N2CCOCC2)ccc1Nc1ncc(F)c(Nc2ccccc2NS(C)(=O)=O)n1`, the Potency in assay [1] is 1.64 µM (active); in assay [2] it was 2.59 µM (active).

As for `CC1CCC2C(C(=O)O)=CC3C(O)C(C)(C)CC123` (stereo not drawn), the Potency entry in assay [1] and in assay [2] was “inactive” each time.

With `C=C1CC23CC1CCC2C12OC(=O)C(C)(CCC1O)C2C3C(=O)O` (stereo not drawn), the Potency result in assay [1] and in assay [2] was “inactive” throughout.

With `C[C@]1(O)CC[C@@H]2C(C(=O)O)=CO[C@@H](O[C@@H]3O[C@H](COC(=O)c4ccc(O)cc4)[C@@H](O)[C@H](O)[C@H]3O)[C@@H]21`, the Potency entry in assay [1] and in assay [2] was “inactive” each time.

Regarding `CC1(C)CC[C@]2(C(=O)O[C@@H]3O[C@H](CO)[C@@H](O)[C@H](O)[C@H]3O)CC[C@]3(C)C(=CCC4[C@@]5(C)CC[C@H](OC6OC(C(=O)O)C(OC7OC(CO)C(O)C(O)C7O)C(O)C6O)C(C)(C)C5CC[C@]43C)C2C1` (stereo partly drawn), the viability (% of control) in assay [1] is 86.6% [at 9.25 µM]. In assay [2], the viability, % of control was 91.6% [at 9.25 µM].

As for `Fc1ccc(C2CCNC[C@H]2COc2ccc3c(c2)OCO3)cc1` (stereo partly drawn), the results for the Potency in assay [1] and in assay [2] were 16.4 µM (active) and 9.2 µM (active), respectively.

For the compound `C#Cc1cnc2[nH]c(=O)n(C(CC)CC)c2n1`, the Potency result in assay [1] and in assay [2] was “inactive” in each case.

Consider `C/C=C(\C)C(=O)OC[C@H]1O[C@@H](O[C@H]2[C@@H](O[C@H]3O[C@H](COC(=O)/C(C)=C/C)[C@@H](O)[C@H](O)[C@H]3O[C@@H]3O[C@H](CO)[C@@H](O)[C@H](OC(=O)/C(C)=C/C)[C@H]3O)O[C@H](COC(=O)/C(C)=C/C)[C@@H](O)[C@@H]2O)[C@H](O)[C@@H](O)[C@@H]1O`, for which the viability (% of control) in assay [1] is 81.6% [at 9.25 µM]. In assay [2], the viability, % of control is 90.8% [at 9.25 µM].

Turning to `N#Cc1ccc2[nH]cc(CCCCN3CCN(c4ccc5oc(C(N)=O)cc5c4)CC3)c2c1`, the results for the Potency in assay [1] and in assay [2] were 11.6 µM (active) and 18.4 µM (active), respectively.

In the case of `COC(=O)c1cc(OC)cc(OC)c1C(=O)c1c(OC)cc2c(c1O)C1CCCC(C)(O2)O1` (stereo not drawn), the Potency result in assay [1] is “inactive”. Further, in assay [2], the Potency is 7.09 µM (active).

Turning to `CC1CCC2C(=CCC(O)C2(C)C)C1(C)Cc1c(O)cc(CO)c(C=O)c1O` (stereo not drawn), the Potency is 10.1 µM (active) in assay [1] and 7.18 µM (active) in assay [2].

For the compound `COC(=O)C1=CO[C@@H](O[C@@H]2O[C@H](CO)[C@@H](O)[C@H](O)[C@H]2O)[C@@H]2[C@@H](C(=O)O)CC[C@H]12`, the Potency result in assay [1] and in assay [2] was “inactive” each time.

In the case of `COC1=Cc2c(nc3n(c2=O)C(C)C(=O)NC3(O)C(C)C)OC=C1` (stereo not drawn), the Potency entry in assay [1] and in assay [2] was “inactive” in each case.

Take `COc1cc(/C=C/C(=O)O)ccc1O[C@@H]1O[C@H](CO)[C@@H](O)[C@H](O)[C@H]1O[C@@H]1OC[C@](O)(CO)[C@H]1O`: the Potency result in assay [1] and in assay [2] was “inactive” throughout.

Regarding `Cc1ccccc1CN1C2=NCCN2C(=O)C2=C1CCN(Cc1ccccc1)C2`, the Potency is 16.4 µM (active) in assay [1] and 9.2 µM (active) in assay [2].

For the compound `O=S(=O)(c1cccc2ccccc12)n1ccc2ccc(N3CCN4CCCC4C3)cc21` (stereo not drawn), the Potency is 23.1 µM (active) in assay [1] and 20.6 µM (active) in assay [2].

On to `COc1cc2ncnc(Sc3nnc(C)s3)c2cc1OC`, for which the Potency in assay [1] is 0.82 µM (active); in assay [2], 1.16 µM (active).
